# Measurements from PubChem BioAssay (Tox21).
# Where “and” joins values, the source holds several entries; their conditions need not be identical. Identical values can stand only once. Results filed as inconclusive are left out. Entries that show only a call come without a potency. Calls of active or inactive are those of the source. The call rests on the fitted dose curve.
# Experiment: p53 small molecule agonists, cell-based qHTS assay with human liver microsomes: qHTS cell viability counter screen (AID 1963579); further: nearly all actives have a fitted effect of over 45% in size
# Settings: p53RE-bla HCT-116 viability, ATP luminescence, 16 h, HLM; series mostly up to 66 µM
# From the text: National Center for Advancing Translational Sciences [NCATS]
# Division of Preclinical Innovation [DPI]
# U.S. Environmental Protection Agency [EPA]
# National Institutes of Environmental Health Sciences [NIEHS]
# National Toxicology Program [NTP]
# U.S. Food and Drug Administration [FDA]
# p53, a tumor suppressor protein, is activated following cellular insult, including DNA damage and other cellular stresses. The activation of p53 regulates cell fate by inducing DNA repair, cell cycle arrest, apoptosis, or cellular senescence. The activation of p53, therefore, is a good indicator of DNA damage and other cellular stresses. […] The activation of the reporter gene under culture conditions can be detected by fluorescence intensity. This cell line was used to screen the Tox21 10K compound library in the condition of presence of human liver microsomes and to identify agonists that activate the p53 signaling pathway after in vitro metabolic activation (Ooka et al., Archive of Toxicology 96:1975-1987, 2022).
# Tox21 Assay Protocol Summary:
# The p53RE-bla cells were dispensed at 4,000cells/3ul/well in 1536-well black-clear bottom plates. After the assay plates were incubated at 37 C, 5% CO2 incubator for 5 hours, 23 nL of compounds dissolved in DMSO, positive controls or DMSO only was transferred to the assay plate. Following compound addition, 3 uL of human liver microsomes (XenoTech, Kansas City, KS) at final concentration of 0.5 mg/mL and 1uL of B-Nicotinamide adenine dinucleotide 2'-phosphate (NADPH) at final concentration of 0.5 mg/mL were transferred to the assay plate. The plates were incubated at 37 C for 16 hours. 1 uL of LiveBLAzer detection mixture was added to each well and the plates were incubated at room temperature in the dark for 2 h. Fluorescence intensity at 460 and 530 nm emission and 405 nm excitation were measured by an Envision plate reader. For cell viability readout that measures cytotoxicity, 4 ul/well of CellTiter-Glo reagent was added into the assay plates using a Flying Reagent Dispenser. After 30 min incubation at room temperature, the luminescence intensity in the plates was measured using a ViewLux plate reader.
# Potency means the concentration at half of the fitted maximal effect.
row,SMILES,Potency
1,CN=C=O,inactive
2,O=[N+]([O-])O,inactive
3,N#Cc1c(Cl)c(Cl)c(Cl)c(C#N)c1Cl,25.2 µM (active) and 18.2 µM (active)
4,CC(C)(C)C(=O)Cl,inactive
5,O=P(OCC(Br)CBr)(OCC(Br)CBr)OCC(Br)CBr (stereo not given),inactive
6,O=C(O)C(Cl)(Cl)Cl,inactive
7,N#CC(c1ccccc1)c1ccccc1,inactive
8,N#Cc1ccccc1Cl,inactive
9,COC(=O)Nc1nc2ccccc2[nH]1,inactive
10,O=S(=O)(O)C(F)(F)C(F)(F)C(F)(F)C(F)(F)C(F)(F)C(F)(F)F,inactive
11,CCCCOC(=O)COC(=O)c1ccccc1C(=O)OCCCC,inactive
12,O=Cc1ccccc1,inactive
13,CC1(C)[C@H](C(=O)O[C@H](C#N)c2cccc(Oc3ccccc3)c2)[C@@H]1/C=C(\Cl)C(F)(F)F,inactive
14,CCCC[N+]1(C)CCCC1 (tested in a mixture with another compound),inactive
15,O=P1(NCCCl)OCCCN1CCCl (stereo not given),inactive
16,CCC(C)(C#N)N=NC(C)(C#N)CC (stereo not given),inactive
17,CC(=O)CCC(C)=O,inactive
18,Oc1ccc(Cl)cc1,inactive
19,Cc1ccc([N+](=O)[O-])cc1,inactive
20,CCOC(=O)c1ccccc1C(=O)OCC,inactive

row,SMILES,Potency
1,CC1OC(C)OC(C)O1 (stereo not given),inactive
2,C(=NC1CCCCC1)=NC1CCCCC1,inactive
3,CCCCC(CC)COC(=O)c1ccc(C(=O)OCC(CC)CCCC)c(C(=O)OCC(CC)CCCC)c1 (stereo not given),inactive
4,N#Cc1cc(Br)c(O)c(Br)c1,inactive
5,ClC1(Cl)C2(Cl)C3(Cl)C4(Cl)C(Cl)(Cl)C5(Cl)C3(Cl)C1(Cl)C5(Cl)C24Cl (stereo not given),inactive
6,ClC1=C(Cl)C2(Cl)C3C(Cl)C=CC3C1(Cl)C2(Cl)Cl (stereo not given),inactive
7,Cc1cc(N=Nc2ccccc2C)ccc1N,inactive
8,CCOC(=O)c1ccccc1N,inactive
9,O=Cc1ccco1,inactive
10,Clc1ccccc1Cl,inactive
11,C=CC(=O)OCCCCCC(C)C,inactive
12,CC(C)=C[C@@H]1[C@@H](C(=O)OCc2coc(Cc3ccccc3)c2)C1(C)C,inactive
13,O=[N+]([O-])c1ccc(CBr)cc1,inactive
14,C/C(=N\NC(=O)Nc1cc(F)cc(F)c1)c1ncccc1C(=O)O,inactive
15,CC(C)(C#N)N=NC(C)(C)C#N,inactive
16,CCOC(=O)CP(=O)(OCC)OCC,inactive
17,O=C(O)C(F)(F)C(F)(F)C(F)(F)C(F)(F)C(F)(F)C(F)(F)C(F)(F)C(F)(F)C(F)(F)C(F)(F)F,inactive
18,CCCCN(CCCC)N=O,inactive
19,c1ccc(-c2ccccc2)cc1,inactive
20,Clc1cccc(C(Cl)(Cl)Cl)n1,inactive
